# The supplement of paper PMC3334620
# Over roughly 33,000 sequences, “E-score (-0.5 to 0.5)” has its median near -0.017; the highest 2% begin near 0.3. What follows is part of a selection rich in the highest values, with near analogues and random picks from the rest.
# Target: T1, Sut1 (UniProt P53032)
# T1 sequence: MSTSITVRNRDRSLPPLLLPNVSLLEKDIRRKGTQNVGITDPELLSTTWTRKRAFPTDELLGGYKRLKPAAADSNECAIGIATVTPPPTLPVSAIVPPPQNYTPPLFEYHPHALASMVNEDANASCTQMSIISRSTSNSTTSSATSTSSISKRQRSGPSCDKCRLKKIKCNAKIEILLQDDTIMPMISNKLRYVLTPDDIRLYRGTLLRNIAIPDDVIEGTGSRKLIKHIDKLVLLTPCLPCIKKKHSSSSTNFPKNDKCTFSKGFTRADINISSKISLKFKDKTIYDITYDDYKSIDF
# Test: PBM E-score (8-mer binding enrichment) (E-score (-0.5 to 0.5)); higher = stronger / more preferred TF binding
# Settings: protein concentration: 200 nM; construct: GST-full length
# Summary of the method: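 Detection of bound protein used fluorescent anti-GST, with scans normalised by masliner. The proteins were GST-tagged yeast transcription factors applied at about 100-200 nM to universal all-10-mer Agilent arrays made double-stranded by primer extension. Each ungapped eight-base word, pooled with its reverse complement, was scored with an E-score from the Universal PBM Analysis Suite.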
row,Sequence,PBM E-score
1,TCTCCGAA,0.446
2,CGGCCTGC,-0.186
3,AGTCCGCA,0.441
4,GAGTTCAA,0.152
5,GATATTGA,0.234
6,TACTTATA,0.151
7,CGGGAGCA,-0.0121
8,AATCAGAT,0.0945
9,AGGGGTAT,-0.217
10,CGCCGGCC,-0.0583
11,GAAACTAA,0.00617
12,ACTTATAT,0.325
13,ATCCCAAT,0.0805
14,AAGATAGG,0.013
15,AACTAACC,0.336
16,AATCGGAT,0.183
17,CTATCGGC,-0.13
18,CCGGAGAG,0.253
19,CTTTCCGA,0.226
20,CCTTGCAG,-0.143
21,GGTGAGAA,0.137
22,ATACGGGC,-0.126
23,AGGTTAGG,-0.0421
24,CATTCCGA,0.25
25,GGATAAAA,0.252

row,Sequence,PBM E-score
1,GCATTCGA,0.0434
2,AAGCCAGG,-0.253
3,TCCAGAGA,-0.187
4,ATCTTATC,0.154
5,ACCAAAGG,-0.0819
6,ACCCCGGA,0.426
7,CTCTAAAG,-0.0246
8,ATTCTCCG,0.409
9,CCCAGCTC,0.03
10,GTCTATCA,0.101
11,CGCAACCC,0.023
12,ATTTCGGG,0.0466
13,AGCTTAAC,0.0213
14,CATCTCCG,0.478
15,TAAACGGA,0.321
16,ATTGTATG,0.175
17,CGGAGAAA,0.391
18,ACTCCTAG,-0.0737
19,ACGGAGAC,0.232
20,AATTTCGG,0.242
21,TAGTTATA,0.318
22,AAAAATAA,0.326
23,TAGTCCGA,0.48
24,AGAGTCCC,-0.0834
25,CTATAAAA,0.183

row,Sequence,PBM E-score
1,CAATGCTC,-0.0941
2,AATACAAA,0.348
3,CCTAGCCC,-0.128
4,GACTACGA,0.0667
5,AGACCGCA,-0.0648
6,ATGTAATG,0.23
7,AGGCAGGC,-0.208
8,CTTCCGAA,0.233
9,AGATCGGA,0.348
10,CGTCCGCC,-0.124
11,AGTCGGAC,0.337
12,ATTTTATC,0.321
13,CCTTGAAG,-0.0873
14,ATCAATTA,0.31
15,TAGCGTCA,-0.116
16,GTATAAAA,0.317
17,ATTAAATC,0.191
18,TGATAAAA,0.283
19,TAACGGAA,0.309
20,AATAATGT,0.235
21,AGATTTAA,0.00422
22,GAAATTGC,-0.0449
23,ACCTGTGG,-0.141
24,CAAACTCA,0.0357
25,AAGCAGAG,-0.037

row,Sequence,PBM E-score
1,CCCGATCA,-0.133
2,GTAATAAA,0.284
3,ACTATTCT,0.0103
4,GGATTTCA,0.117
5,CGCTAGTA,0.101
6,AGTGTGGA,0.0491
7,ACGGAGAA,0.362
8,CAGCTATC,-0.207
9,AGCCCCAA,-0.358
10,AAATATAC,0.217
11,GGCCGATA,-0.152
12,ATATCGGG,-0.0571
13,TAATATTA,0.313
14,CACCCCGA,0.134
15,AAACCTTA,0.203
16,ATTAATTC,0.298
17,AACCTTGA,0.116
18,CCCGTGCC,-0.126
19,CGCTCCCA,-0.0881
20,CCCAAACA,0.00961
21,CGACTCCG,0.47
22,ATCTCGGG,0.0127
23,AAATTCCC,-0.245
24,ATTCCAAT,0.161
25,AGCCGGAT,0.125

row,Sequence,PBM E-score
1,CATATATA,0.299
2,AATTAAAC,0.329
3,CAGGGAGC,-0.326
4,CATTCGGA,0.392
5,CATTGCTC,0.1
6,TACTAATA,0.181
7,GTTCCGCA,0.0832
8,GATCCGAA,0.26
9,CTGGTAAA,0.141
10,CCCCGGTA,0.0227
11,GAGTGGTA,-0.0154
12,GCTCGATA,-0.105
13,AAAGTCAG,0.00828
14,AATTTCTA,0.285
15,AAATTATC,0.281
16,CATTCGGC,-0.0155
17,CGCTCGGA,0.29
18,ACTACAAC,0.266
19,AATCCGCG,-0.103
20,CATCTAAA,0.0229
21,CATCGAAC,-0.0517
22,ACTGGGGC,-0.231
23,CAATTTAA,0.317
24,CGAGGAAG,0.0543
25,TACACTCA,0.0601

row,Sequence,PBM E-score
1,CGACCTGA,-0.184
2,AGAACTCC,0.31
3,GATATTAA,0.285
4,GCCGGAAA,0.244
5,GGGAGATA,-0.144
6,CAATGATA,0.144
7,AGCCTAAC,-0.192
8,GCGGAGGA,-0.161
9,ATATAAAG,0.177
10,GCCGGACA,0.273
11,TACCACCA,0.0245
12,AAGAAGGA,0.0609
13,GAACGGAA,0.166
14,GCGGAAAA,0.174
15,ATTTAATC,0.307
16,CGATACTA,0.193
17,CAGTATAG,0.0135
18,ATAGTGGG,-0.0539
19,TTAGCCAA,-0.0233
20,ACCCCGAG,0.382
21,AACACCGG,0.301
22,CACGGAAA,0.188
23,AGCAGTTC,0.0132
24,GCGACTCC,0.119
25,TACGGAAA,0.278

row,Sequence,PBM E-score
1,TGTGGCAA,-0.0604
2,CATAATTA,0.317
3,CAAGTTTA,0.0197
4,AACTCACT,-0.151
5,GATAACAA,0.205
6,GAAAGAAA,0.294
7,ACTCGGGC,-0.0385
8,AAGCCTAG,-0.183
9,CCAAGAAA,0.241
10,GCAATTGC,-0.0673
11,ATCAAGAG,0.117
12,ATTCCGTG,0.273
13,ATACAAAC,0.298
14,AATCCGGC,-0.0834
15,ACCTCCGT,0.165
16,AACCGGAG,0.43
17,AAGCCAGT,-0.176
18,ATGACAAT,0.198
19,ATTAATAA,0.265
20,AACTAGCG,-0.0241
21,ATTCCGTC,0.143
22,CGATCGGA,0.246
23,GGTCCGAC,0.24
